High-throughput results (PubChem BioAssay)
p53 reactivation: qHTS assay for re-activators of p53 using a Luc reporter. 320,000 tested, 0.063% active. Potency, µM (titrated, usually from 92.2 µM), without a hit: top-dose activity change, positive = activation, usual class: activators. AID 504706, 2011. H1299 p53-A138V BP100-luciferase reporter, luminescence, 24 h; further: potency means the concentration at half of the fitted maximal effect; % of control where 0% means no effect; nearly all actives have a fitted effect of over 45% in size
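H1299 (p53-null), stable ts p53-A138V + BP100-Luc; 1000 cells/well, Opti-MEM/10% FBS; cpd 4 pt, 1:5; 24 h, 37 deg C, 5% CO2; detection reagent 10 min RT; luminescence.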
gsp agonist: qHTS for Agonist of gsp, the Etiologic Mutation Responsible for Fibrous Dysplasia/McCune-Albright Syndrome: qHTS | Potency, µM (highest dose often 76.9 µM), inactives show at the top dose activation (cAMP increase), usual class: activators | 340,000 tested, 0.13% active | gsp mutant cells, cAMP HTRF, 30 min | AID 624287, 2012; active means well fitted activation curve with a large enough effect; inconclusive means small, poorly fitted or top-dose-only effect, or another doubt; inactive means no such curve, though single readings can be large or run the other way; cell line not stated here;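 further: phosphodiesterase inhibitor Ro 20-1724 added with compounds to block cAMP breakdown; potency means the concentration at half of the fitted maximal effect; nearly all actives have a fitted effect of over 60% in size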
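Cells stably selected in G418 were plated at 2000/well, grown 16-24 hr, then given compounds in DMSO with the PDE inhibitor […] (300 uM solution added) for 30 min at 37C; cAMP was read by HTRF.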
Tb PFK inh-1: qHTS Assay to Find Inhibitors of T. brucei phosphofructokinase; 330,000 tested, 0.17% active; AID 485367, 2010; T. brucei PFK, ADP-Glo luminescence; Potency, µM (titrated, usually from 57.5 µM), for the others: top-dose activity, negative = inhibition, actives largely listed as inhibitors;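 further: potency means the concentration at half of the fitted maximal effect; 0% = uninhibited 1x PFK enzyme wells and -100% = no-enzyme wells; nearly all actives have a fitted effect of over 60% in size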
Target sequence (O15648 whole entry, looked up): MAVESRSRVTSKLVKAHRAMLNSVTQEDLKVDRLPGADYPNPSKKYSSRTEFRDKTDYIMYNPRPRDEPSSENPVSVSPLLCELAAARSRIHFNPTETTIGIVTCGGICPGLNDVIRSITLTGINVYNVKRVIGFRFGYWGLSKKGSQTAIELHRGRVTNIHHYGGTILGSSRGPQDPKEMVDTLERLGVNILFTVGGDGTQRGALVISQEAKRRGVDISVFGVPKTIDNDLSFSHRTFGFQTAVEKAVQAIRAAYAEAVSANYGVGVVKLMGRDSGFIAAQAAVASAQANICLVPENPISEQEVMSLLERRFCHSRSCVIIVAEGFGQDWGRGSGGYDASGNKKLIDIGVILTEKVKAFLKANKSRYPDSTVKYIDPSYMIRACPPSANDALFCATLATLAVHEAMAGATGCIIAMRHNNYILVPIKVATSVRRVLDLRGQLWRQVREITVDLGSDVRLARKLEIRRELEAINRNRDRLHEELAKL
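Compounds were pin-transferred as a titration series up to 57 uM into substrate buffer (0.5 mM F6P, 0.1 mM ATP, pH 8.0), then 1.25 nM PFK was added and reactions ran 45 min before ADP-Glo detection.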
RXFP1 antag: qHTS Assay for Antagonists of the Relaxin Receptor RXFP1. Relaxin receptor 1 (Homo sapiens), Q9HBX9. HEK293-RXFP1, relaxin-stimulated cAMP HTRF, 30 min; active compounds read low. activity change, negative = inhibition, % at 57.5 µM. 350,000 tested, 0.59% active. AID 1259400, 2018;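 active means activity change of -60% or lower, but not beyond a set lower limit; inconclusive means change between -60% and -40%, or beyond the set limit; inactive means change above -40%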; further: on the % scale 0 is the no-effect control and ±100 the full control effect
gsp antagonist: qHTS for Antagonists of gsp, the Etiologic Mutation Responsible for Fibrous Dysplasia/McCune-Albright Syndrome: qHTS; 340,000 tested, 0.4% active; Potency, µM (series often up to 76.9 µM), inactives show at the highest dose activity change, negative = inhibition, usual class: inhibitors; AID 624288, 2012; gsp-mutant cells, cAMP HTRF, 30 min; calls by dose curve; cell line not stated here;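 further: intracellular cAMP measured with PDE inhibitor Ro 20-1724 present during compound exposure; potency means the concentration at half of the fitted maximal effect; on the % scale 0 is the no-effect control and ±100 the full control effect; nearly all actives have a fitted effect of over 65% in size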
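G418-selected cells were plated in DMEM/10% FBS for 16-24 h at 37C, then treated with compounds plus the PDE inhibitor […] (300 uM solution added) for 30 min at 37C. Intracellular cAMP was measured by HTRF after 30 min lysis at room temperature.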
RXFP1 ag: qHTS Assay for Agonists of the Relaxin Receptor RXFP1. HEK293T-RXFP1 cAMP TR-FRET, 30 min; response scale: percent of porcine relaxin response, buffer zero. Relaxin receptor 1 (Homo sapiens), Q9HBX9. AID 2676, 2010. Potency, µM (doses to about 57.5 µM), for the others: top-dose activation, actives largely listed as activators. 370,000 tested, 0.3% active; further: potency means the concentration at half of the fitted maximal effect; on the % scale 0 is the no-effect control and ±100 the full control effect; nearly all actives have a fitted effect of over 60% in size
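Agonist response is measured as cAMP accumulation in an RXFP1-transfected HEK293T line under PDE4 inhibition. Values are scaled between buffer-only and 29 nM porcine relaxin, and EC50s come from standard Hill equation fits.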
Tb PFK KinaseGlo: Tb PFK orthogonal confirmatory assay using ATP depletion (Kinase-Glo Plus) as an alternative measure of Tb PFK activity: Hit Validation; shares compounds with Tb PFK inh-1; 1,100 tested, 47% active; AID 504636, 2011; Potency, µM (highest dose often 57.5 µM), for inactives: top-dose inhibition; Tb PFK enzyme, ATP depletion, Kinase-Glo Plus luminescence; calls by dose curve; further: potency means the concentration at half of the fitted maximal effect; nearly all actives have a fitted effect of over 60% in size
Tb PFK inh-2: Inhibitors of T. brucei phosphofructokinase: Hit Validation | purified T. brucei PFK, ADP-Glo luminescence, 45 min | 1,100 tested, 41% active | Potency, µM (series often up to 57.5 µM), inactives show at the top dose activity change, negative = inhibition, hits mostly inhibitors | AID 504637, 2011 | shares compounds with Tb PFK inh-1;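 further: potency means the concentration at half of the fitted maximal effect; plate controls were full PFK enzyme control for no effect and no enzyme control for full effect; nearly all actives have a fitted effect of over 60% in size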
Starred values were filed as active, the others as inactive; ? = inconclusive; / = not tested or not shown; [ ] = dose if it differs, or a comment. Rows were chosen to be rich in hits. Some 1.1% of all compounds tested hit in one or more screens of this group. Unless noted, the call rests on the fitted dose curve; in most records, active means well fitted curve in the direction sought with a large enough effect; inconclusive means small, poorly fitted or top-dose-only effect, or another doubt; inactive means no such curve, though single readings can be large; an effect the other way counts as inactive or inconclusive.

SMILES	p53 reactivation	gsp agonist	Tb PFK inh-1	RXFP1 antag	gsp antagonist	RXFP1 ag	Tb PFK KinaseGlo	Tb PFK inh-2
CSc1nc(=S)c2[nH]c(=S)[nH]c2[nH]1	5%	5%[15.4 µM]	?	-4	10%	?	5.4µM*	19µM*
S=C(NCCCN1CCOCC1)N1CCN(c2cccc(Cl)c2)CC1	-2%	-1%[15.4 µM]	?	-19	7%	1%	21µM*	27µM*
Oc1ccc(Cl)c(Cl)c1	1%	/	?	/	3%	2%	/	/
Cc1noc(NS(=O)(=O)c2ccc(NC(=O)COc3ccc(C#N)cc3)cc2)c1C	-3%	5%[15.4 µM]	13µM*	13	6%	/	6.7µM*	21µM*
COc1ccc(/C=N/NC(=O)Cc2ccc(Cl)cc2)cc1OC	0%	-3%[15.4 µM]	?	-2	9%	0%	?	?
O=C(COc1ccccc1[N+](=O)[O-])N1CCN(CCc2ccncc2)CC1	/	/	/	4	/	0%	/	/
O=c1c2ccccc2sn1-c1ccccc1	-20%	0%	4.8µM*	-27	-15%	0%	?	7.6µM*
O=c1[nH]c(=S)n(C2CC2)c(O)c1/C=N/Nc1cccc2ccccc12	?	5%	19%	/	-7%	1%	/	/
CN1CCN(C(=O)COc2ccc3ccccc3c2)CC1	5%	-36%	-1%	-11	1%	0%	/	/
CCOc1ccc(NC(=O)Cn2sc3nc(C)cc(C)c3c2=O)cc1	-9%	-2%[15.4 µM]	?	-66*	-2%	6%	?	8.5µM*
COc1ccc(C2C(C#N)=C(N)Oc3c2c(=O)oc2ccccc32)cc1Cn1cc([N+](=O)[O-])cn1 (stereo not given)	4%	-3%	3%	5	6%	5%	/	/
CC1(C)CC(n2[nH]c(=O)c3c2NC(=O)CSC3c2ccccc2)CCO1 (stereo not given)	26%	21%	-2%	-5	-7%	0%	/	/
Cc1cccc(CN2C(=O)CN=C(c3ccccc3Cl)c3cc(Cl)ccc32)c1	/	/	/	-17	/	-2%	/	/
Cc1cc(C)c(OCC(=O)Nc2cc(C(=O)O)cc(C(=O)O)c2)cc1C	-1%	2%	21µM*	-1	3%	0%	8.5µM*	19µM*
O=C(O)Cc1sc(-c2ccccc2Cl)nc1-c1ccccc1	-2%	?	?	0	-2%	?	0%	12%
CCOC(=O)c1cccc(NC2c3ccccc3C(=O)N2Cc2ccco2)c1 (stereo not given)	-1%	-35%	-5%	-1	?	1%	/	/
O=C(O)C1CCCCC1C(=O)Nc1cccc(Br)c1 (stereo not given)	11%	2%	17µM*	/	-3%	0%	12µM*	27µM*
COc1ccccc1N1CCN(C(=O)C(C)CS(=O)(=O)c2ccc3c(c2)NC(=O)CS3)CC1 (stereo not given)	1%	0%	24µM*	-11	-1%	-2%	6µM*	?
S=C(NCc1ccccc1)N1CCN(c2cccc(Cl)c2)CC1	-2%	18%[15.4 µM]	27µM*	-1	-21%	2%	24µM*	27µM*
CCN(CC)C(=O)c1ccc(NC(=O)c2cc(S(=O)(=O)N3CCCCCC3)ccc2OC)cc1	3%	-7%[15.4 µM]	-4%	5	?	1%	/	/
O=C(Nc1nc(-c2ccco2)c(-c2ccco2)s1)c1cnccn1	8%	6%	12µM*	-19	2%	-1%	1%	0%
O=C1c2ccccc2-c2cc3ccccc3cc21	/	-44%	/	-9	?	/	/	/
CC(=O)N1Cc2cnnn2-c2ccccc2C1(C#N)Cc1ccccc1 (stereo not given)	/	/	/	/	5%	/	/	/
CCNCC1(c2ccc(OC)c(OC)c2)CCCC1	-4%	3%	2%	-10	-10%	2%	/	/
COc1ccc(NC(=O)c2ccc(NC(=O)c3nc4nccc(C)n4n3)cc2)cc1	7%	-119%	0%	4	6%	/	/	/
SMILES	p53 reactivation	gsp agonist	Tb PFK inh-1	RXFP1 antag	gsp antagonist	RXFP1 ag	Tb PFK KinaseGlo	Tb PFK inh-2
Cc1cc(SCC(=O)NC(=O)NCc2ccco2)nc2c(C)cccc12	6%	9%	?	11	8%	5%	?	?
COC(=O)C1CCN(C(=O)COC(=O)c2cc(-c3ccccc3)nc3ccc(OC)cc23)CC1	3%	13%	?	15	-23%	3%	?	?
O=C(O)c1cc(O)c2c(c1)[C@H]([C@H]1c3cc(C(=O)O)cc(O)c3C(=O)c3c(O[C@@H]4O[C@H](CO)[C@@H](O)[C@H](O)[C@H]4O)cccc31)c1cccc(OC3O[C@H](CO)[C@@H](O)[C@H](O)[C@H]3O)c1C2=O (stereo not given in full)	3%	/	?	/	-12%	-4%	?	4.8µM*
CC(C)CCC1(CCO)C(=O)NC(=S)NC1=O	/	7%	/	-12	5%	/	/	/
COc1ccccc1OCc1nnc(SCC(=O)NCc2ccco2)n1Cc1ccco1	4%	-80%	?	-8	-12%	0%	7.6µM*	7.6µM*
O=C(c1ccc(N2CCCCCC2)c([N+](=O)[O-])c1)N1CCC2(CC1)OCCO2	-5%	-8%[15.4 µM]	-2%	-9	-1%	-1%	/	/
COC(=O)C1=C(c2ccc(OC)c(OC)c2)C[C@@H]2CC[C@H]1N2C(=O)NCCO	11%	/	9%	/	1%	-1%	/	/
COC(=O)C1=C(c2ccc(S(C)(=O)=O)cc2)C[C@@H]2CC[C@H]1N2C(=O)NC1CC1	/	-18%	/	/	6%	/	/	/
CC1(c2ccc(Cl)cc2Cl)NC(=O)N(CC(=O)Nc2ccc3[nH]c(=O)[nH]c3c2)C1=O (stereo not given)	-1%	6%	?	9	5%	-2%	?	?
